We go through 92 molecules from ChEMBL document CHEMBL1201862, “PubChem BioAssay data set” (2004).

Hit rate of the full screen: of about 400,000 compounds, about 2,100 (0.53%) were called active. About 14% were inconclusive and are not listed. The rule behind the calls is not given here. Shown is part of a subset that was picked to be rich in actives.

The target in the assay is Ataxin-2 (Homo sapiens) (UniProt Q99700). As to the kind of experiment: qHTS for Inhibitors of ATXN expression. In kind it is functional. On the technique in general: Quantitative high-throughput screening tests each substance at several concentrations.
Sequence of Ataxin-2 (Homo sapiens) (Q99700 whole entry): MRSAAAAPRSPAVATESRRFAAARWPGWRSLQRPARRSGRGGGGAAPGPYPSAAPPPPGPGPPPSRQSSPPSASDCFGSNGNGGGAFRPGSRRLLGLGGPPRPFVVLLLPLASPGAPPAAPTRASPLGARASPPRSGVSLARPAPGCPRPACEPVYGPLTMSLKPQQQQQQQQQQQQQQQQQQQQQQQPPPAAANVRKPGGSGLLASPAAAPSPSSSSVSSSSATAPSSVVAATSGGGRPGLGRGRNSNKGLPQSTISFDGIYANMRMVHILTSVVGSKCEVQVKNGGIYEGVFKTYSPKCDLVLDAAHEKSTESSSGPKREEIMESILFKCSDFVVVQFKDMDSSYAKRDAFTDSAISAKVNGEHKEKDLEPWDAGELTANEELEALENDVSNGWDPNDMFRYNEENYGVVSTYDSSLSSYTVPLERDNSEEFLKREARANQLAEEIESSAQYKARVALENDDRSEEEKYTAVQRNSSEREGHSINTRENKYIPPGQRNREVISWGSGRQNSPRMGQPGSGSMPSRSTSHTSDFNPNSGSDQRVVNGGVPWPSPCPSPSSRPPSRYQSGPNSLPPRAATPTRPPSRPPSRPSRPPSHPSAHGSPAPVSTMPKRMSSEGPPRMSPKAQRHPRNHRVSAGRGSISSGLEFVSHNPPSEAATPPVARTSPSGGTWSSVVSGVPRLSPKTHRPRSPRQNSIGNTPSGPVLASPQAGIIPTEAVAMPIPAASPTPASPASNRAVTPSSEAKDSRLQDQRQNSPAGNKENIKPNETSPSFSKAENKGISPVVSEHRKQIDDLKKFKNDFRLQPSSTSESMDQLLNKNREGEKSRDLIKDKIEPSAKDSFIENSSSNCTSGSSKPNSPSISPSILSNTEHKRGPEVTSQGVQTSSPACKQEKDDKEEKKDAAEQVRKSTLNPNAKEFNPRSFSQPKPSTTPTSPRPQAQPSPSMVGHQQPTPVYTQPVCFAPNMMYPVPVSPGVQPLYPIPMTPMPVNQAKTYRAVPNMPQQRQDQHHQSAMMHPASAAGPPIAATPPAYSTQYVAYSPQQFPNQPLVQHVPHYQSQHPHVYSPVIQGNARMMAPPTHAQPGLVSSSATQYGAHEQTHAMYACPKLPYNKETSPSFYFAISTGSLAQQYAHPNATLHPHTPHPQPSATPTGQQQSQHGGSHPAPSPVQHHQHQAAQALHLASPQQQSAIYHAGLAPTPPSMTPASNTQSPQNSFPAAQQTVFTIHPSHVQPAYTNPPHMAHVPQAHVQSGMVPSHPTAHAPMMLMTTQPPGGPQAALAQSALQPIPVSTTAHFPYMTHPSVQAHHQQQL
Turning to `O=C(/C(=C\c1ccccc1)c1nc2ccccc2[nH]1)c1ccc(Cl)cc1`, the Potency was 15.8 µM (active).
Turning to `O=C(O)c1ccc(N2N=C(c3ccccc3)CC2c2ccccc2)cc1` (configuration not stated), the Potency result was “inactive”.
With `COc1cccc2cc(C(=O)C3=C(O)C(=O)N(CCN(C)C)C3c3ccc(Cl)cc3)oc12` (configuration not stated) the entry was “inactive”; with `COc1ccc(-c2nc3ccc(C)cn3c2Cc2cccc(F)c2)cc1OC`, 39.8 µM (active).
In the case of `O=C(N/N=C/c1ccc(N2CCOCC2)cc1)c1ccc(NS(=O)(=O)c2cccs2)cc1`, the Potency entry was “inactive”.
Turning to `CCCCCn1c(CCNC(=O)c2cccc(C)c2)nc2ccccc21`, the Potency was 31.6 µM (active).
Consider `CCCCN1C(C(=O)Nc2cc(C)on2)=C(O)c2ccccc2S1(=O)=O`, for which the Potency entry was “inactive”.
Consider `COCCCN=C(S)N1CCN(c2nc(-c3cccc(OC)c3)cs2)CC1`, for which the Potency result was “inactive”.
As to `CCCc1ccc(C2Sc3ccccc3NC3=C2C(=O)c2ccccc23)cc1` (configuration not stated), the Potency was 31.6 µM (active).
As to `COc1ccc(NC(=O)N(C)[C@H]2C[C@H]3c4[nH]c5ccc(-c6ccc(OC)cc6)cc5c4CCN3C[C@H]2[C@H](C)O)cc1`, the Potency was 25.1 µM (active).
With `CCCCCc1c(-c2cccc(Br)c2)ncn1CCc1ccccc1OC` the figure was 39.8 µM (active); with `CCN(CC)S(=O)(=O)c1ccc2c(c1)N(CC(=O)N1CCN(c3cccc(C)c3)C(C)C1)C(=O)CO2` (configuration not stated), 35.5 µM (active).
As to `Cc1ccc2nc(Cl)c(CNCc3ccccc3)cc2c1`, the Potency result is “inactive”.
`CCOC(=O)c1ccc(N2C(=O)c3[nH]nc(-c4ccc(OC)cc4)c3C2c2cccc(O)c2)cc1` (configuration not stated): the Potency is 31.6 µM (active).
Consider `COCCn1c(=N)c(C(=O)NC2CCCC2)cc2c(=O)n3cc(C)ccc3nc21`, for which the Potency result was “inactive”.
To `CCCn1c(O)c(C(=O)NCCc2ccc(OC)cc2)c(=O)c2ccccc21` belongs “inactive”.
With `C=C1C(=O)[C@]23C[C@H]1CC[C@H]2[C@]1(C)[C@@H](O)CC[C@@](C)(C(=O)O)[C@H]1C[C@@H]3O` the figure was 12.6 µM (active); with `CCN(C(=O)COC(=O)c1cc(-c2ccc(C)o2)nc2ccccc12)C1CCS(=O)(=O)C1` (configuration not stated), “inactive”.
For `Cc1cccc(N2CCN(C(S)=Nc3ccc4nc(N5CCN(C)CC5)cc(C)c4c3)CC2C)c1` (configuration not stated), the Potency was 39.8 µM (active).
With `COc1ccccc1CCN1COc2c(cc3c(C)c(C)c(=O)oc3c2C)C1` the entry was “inactive”; with `CCn1cc([N+](=O)[O-])c(C(=O)N2N=C(c3ccc(Cl)c(Cl)c3)CC2c2ccccc2O)n1` (configuration not stated), 39.8 µM (active); with `COc1ccc(C(=O)Nc2nc3n(n2)C(c2ccc(F)cc2)C=C(c2ccc(Cl)cc2)N3)cc1` (configuration not stated), “inactive”.
Take `CCN(CC)c1ccc(/C=N/NC(=S)NCc2ccc(OC)cc2)cc1`: the Potency entry is “inactive”.
In the case of `CCN(CC)c1ccc(/C=N\NC(=O)c2cccc3cc[nH]c23)cc1`, the Potency result was “inactive”.
`COC(=O)C1=NN(c2ccc(C)cc2)C2C(=O)N(c3ccccc3OC)C(=O)C12` (configuration not stated): the Potency entry is “inactive”.
Take `COc1cc(/C=C/C(=O)c2ccc(C)cc2)ccc1OCC#N`: the Potency is 39.8 µM (active).
Consider `C=CCC[C@@H](Cc1ccc(F)cc1)C(=O)OC[C@@H](C)NC(=O)[C@H](CC=C)CC(=O)N(CCO)Cc1ccccc1`, for which the Potency was 39.8 µM (active).
For `O=C(CCCCn1c(=O)[nH]c2ccsc2c1=O)NCc1ccc2c(c1)OCO2`, the Potency result is “inactive”.
As for `COc1ccc(/C=C2\Oc3cc(OCC(=O)N4CCC(C(=O)O)CC4)ccc3C2=O)c(OC)c1`, the Potency entry was “inactive”.
Consider `Cc1nc(C)c(C(=O)N2CCCC(C(=O)c3ccc4ccccc4c3)C2)s1` (configuration not stated), for which the Potency was 28.2 µM (active).
`CCCc1nnc(SCC(=O)Nc2ccccc2F)o1`: the Potency entry was “inactive”.
To `COc1ccc(C2CC(c3cccc(Cl)c3)=NN2c2ccc(S(N)(=O)=O)cc2)cc1` (configuration not stated) belongs “inactive”.
For `CCCOc1ccc(C2c3c(-c4ccccc4O)n[nH]c3C(=O)N2CCCOCC)cc1OCC` (configuration not stated), the Potency is 22.4 µM (active).
As for `NNC(=O)c1oc2nc(-c3ccccc3)cc(-c3ccccc3)c2c1N`, the Potency result is “inactive”.
`CN(C)CCOCCOc1ccc(Cl)c2ccccc12`: the Potency entry is “inactive”.
`CCCn1c(SCc2nc(-c3ccccc3C)no2)nnc1-c1ccc(Cl)cc1`: the Potency was 39.8 µM (active).
As for `CCOc1cc(/C=C2\C(=N)N3N=C(CC(=O)N4CCCCC4)SC3=NC2=O)ccc1O`, the Potency result is “inactive”.
On to `C=CCN=C(S)Nc1ccc(C)c(S(=O)(=O)N2CCCCC2)c1`, for which the Potency result is “inactive”.
Regarding `N=c1oc2cc(O)ccc2cc1C(=O)Nc1ccc(Br)cc1`, the Potency result was “inactive”.
On to `Cc1cc(C(=O)COC(=O)[C@H](C)NC(=O)c2ccco2)c(C)n1Cc1ccco1`, for which the Potency result was “inactive”.
As for `COc1ccc([N+](=O)[O-])cc1NC(=O)CC(c1ccccc1)c1ccccc1`, the Potency result is “inactive”.
For the molecule `COc1cccc2[nH]c(C(=O)NCCCN3CCCC3=O)cc12`, the Potency result was “inactive”.
Take `CC1CCC(NC(=O)c2nn(C)c3c2CS(=O)(=O)c2ccccc2-3)CC1` (configuration not stated): the Potency was 39.8 µM (active).
Turning to `COCC(=O)Nc1nc2n(n1)C(c1ccc(Cl)cc1)CC(c1ccc(OC)cc1)N2` (configuration not stated), the Potency entry is “inactive”.
To `O=C(OCC(=O)N1CCC(Cc2ccccc2)CC1)c1ccccc1F` belongs “inactive”.
As for `Cc1c(C)c(C)c(C(=O)C2CCN(c3ccc([N+](=O)[O-])cn3)CC2)c(C)c1C`, the Potency result is “inactive”.
In the case of `Cc1ccccc1/C=C/c1nc2ccccc2c(=O)n1CCc1ccccc1`, the Potency result is “inactive”.
Consider `CN1C(=O)/C(=N\c2ccc(Cl)cc2)c2c3ccccc3c(O)c3cccc1c23`, for which the Potency entry is “inactive”.
Consider `Cc1ccc(NC(=O)NN2CCOCC2)cc1`, for which the Potency entry is “inactive”.
In the case of `CC(/C=C(\O)c1ccc(Br)cc1)=N/NC(=O)c1ccccc1`, the Potency result was “inactive”.
In the case of `O=C(Nc1ccc2nc3n(c(=O)c2c1)CCCCC3)c1cc([N+](=O)[O-])ccc1F`, the Potency was 39.8 µM (active).
Take `CC(C)(NC(=O)c1cc(Cl)c2ccccc2c1O)C(=O)O`: the Potency result was “inactive”.
Consider `CC1CN(C(S)=Nc2ccc(Cl)cc2)CC(C)O1` (configuration not stated), for which the Potency entry was “inactive”.
`Cc1cc(C)c2sc(N(CCCN(C)C)C(=O)c3ccc(S(=O)(=O)N(C)Cc4ccccc4)cc3)nc2c1`: the Potency was 39.8 µM (active).
Consider `Cc1c(NC(=O)CCC2CCCCC2)cc(C(=O)N2CCOCC2)cc1[N+](=O)[O-]`, for which the Potency entry is “inactive”.
As for `COc1ccccc1NC(=O)CN1CCN(CC(=O)Nc2ccc(Cl)c(C(F)(F)F)c2)CC1`, the Potency was 44.7 µM (active).
With `CN1C(=O)c2ccc(NC(=O)c3ccc(Cl)cc3Cl)cc2C1=O` the entry was “inactive”; with `O=S(=O)(Nc1ccc(C(O)(C(F)(F)F)C(F)(F)F)cc1)c1cccc2ccccc12`, 44.7 µM (active).
Consider `C=CCN1c2ccccc2Sc2cnccc21`, for which the Potency result is “inactive”.
With `CCCCc1c(-c2ccccc2OC)ncn1CCc1cccc(Cl)c1` the figure was 31.6 µM (active); with `O=C(N=Nc1c(O)n(Cc2ccccc2)c2ccccc12)c1cc2ccccc2cc1O`, 39.8 µM (active); with `Cc1c(N(C)S(=O)(=O)c2cc(C(=O)NCC3CCCO3)ccc2Cl)c(=O)n(-c2ccccc2)n1C` (configuration not stated), “inactive”.
In the case of `Cc1ccc(NC(=O)CN2C(=O)S/C(=C\c3ccc(-c4cccc(C(=O)O)c4C)o3)C2=O)cc1C`, the Potency result was “inactive”.
Take `CCOC(=O)C1=C(Cc2ccc(Cl)cc2)C(=O)c2ccccc2C1=O`: the Potency is 31.6 µM (active).
Consider `CC(C)(C)c1ccc(C(=O)N2CCC(=O)N([C@H](COCc3ccccc3)Cc3ccccc3)CC2)cc1`, for which the Potency is 35.5 µM (active).
In the case of `O=C(/C=C/Nc1ccccc1Oc1ccccc1)c1ccco1`, the Potency entry is “inactive”.
Turning to `Cc1ccc2nc3c(cc(C(=O)NCC4CCCO4)c(=N)n3C3CCCC3)c(=O)n2c1` (configuration not stated), the Potency result is “inactive”.
`COc1ccccc1CCNC(=O)Cc1c(C)c2ccc(O)cc2oc1=O`: the Potency entry is “inactive”.
Turning to `C=CCCCCCCCCC(=O)NNC1CC(=O)N(c2ccccc2)C1=O` (configuration not stated), the Potency result was “inactive”.
For `CCN1CCN(Cc2c(O)ccc3c2O/C(=C\c2ccc(C)cc2)C3=O)CC1`, the Potency result was “inactive”.
For the molecule `C#CCOCCOCCOCCNc1nc(N2CCN(C(=O)CCCCCCCCCCNC(=O)Cn3cc(CCCCCN)nn3)CC2)nc(N2CCN(C(=O)CCCCCCCCCCNC(=O)[C@@H]([C@H](C)O)n3cc(C)nn3)CC2)n1`, the Potency is 28.2 µM (active).
Consider `CCCCCC(=O)Nc1ncc2c(n1)CC(c1cccs1)CC2=O` (configuration not stated), for which the Potency result is “inactive”.
Turning to `COc1cccc(/C=C/C(=O)Nc2ccccc2N2CCOCC2)c1`, the Potency result is “inactive”.
`CN1CCN(S(=O)(=O)c2cc([N+](=O)[O-])ccc2N/N=C/c2ccc(Cl)cc2)CC1`: the Potency result was “inactive”.
On to `Oc1c(Cl)cc(Cl)cc1C1=NNC(c2ccc(Cl)cc2)C1` (configuration not stated), for which the Potency result is “inactive”.
With `COc1ccc(C(=O)NCCNc2nc3c(C)cccc3cc2C#N)cc1OC`, the Potency result was “inactive”.
As for `NNC(=O)c1cc2c(N3CCC(Cc4ccccc4)CC3)ncnc2s1`, the Potency result was “inactive”.
Take `COc1ccc(-c2sc(C(=O)c3ccc(Cl)cc3Cl)cc2CC(=O)O)cc1`: the Potency entry was “inactive”.
Regarding `N#Cc1cccc(CN2CCCN(Cc3ccc(F)cc3)S2(=O)=O)c1`, the Potency result was “inactive”.
On to `CSC1=NCCN1S(=O)(=O)c1ccc(C)cc1`, for which the Potency entry was “inactive”.
As for `CC1CCCCC1NC(=O)COC(=O)c1c2c(nc3ccccc13)/C(=C\c1ccco1)CC2` (configuration not stated), the Potency result was “inactive”.
Take `COc1ccccc1NC(=S)NC(=O)CCc1ccccc1`: the Potency result was “inactive”.
As for `Cc1nc2c(-c3ccc(Cl)cc3)cnn2c2c1CCC2`, the Potency result was “inactive”.
With `Nc1c(C(=O)C2CC2)sc2nc(-c3ccccc3)cc(C(F)(F)F)c12`, the Potency result was “inactive”.
With `CN(C)S(=O)(=O)c1cccc(NC(=S)N/N=C/C2CC=CCC2)c1` (configuration not stated) the entry was “inactive”.
Turning to `O=C(CCl)N1N=C(c2cccs2)CC1c1ccco1` (configuration not stated), the Potency is 5.32 µM (active).
To `OC1(c2ccc(Cl)c(Cl)c2)C[n+]2ccccc2N1Cc1ccccc1` (configuration not stated) belongs 28.2 µM (active); to `CC1C/C(=C/c2ccccn2)C(=O)/C(=C/c2ccccn2)C1` (configuration not stated), 11.9 µM (active); to `CC1CN(Cc2cnc(Cl)s2)CC(C)O1` (configuration not stated), “inactive”.
Turning to `O=C(O)c1cc(-c2c[nH]c3ccccc23)nc2ccc3ccccc3c12`, the Potency result was “inactive”.
On to `N=c1c(C(=O)NC2CCCCC2)cc2c(=O)n3ccccc3nc2n1CC1CCCO1` (configuration not stated), for which the Potency result is “inactive”.
In the case of `Cc1ccc(-c2nc3ccccn3c2Nc2ccc3c(c2)OCO3)cc1`, the Potency was 35.5 µM (active).
